This is a sample that favours compounds with a hit; in the whole collection about 1.2% have one here.
UGM FP inh: M. tuberculosis UGM enzyme inhibitors, primary screen, biochemical, fluorescence polarization, single point | UDP-galactopyranose mutase (Mycobacterium tuberculosis (strain ATCC 25618 / H37Rv)), … | purified UGM, fluorescence polarization probe displacement | inhibition, % at 10 µM | actives 0.06% (n = 320,000); in the data active = inhibition above about 10%, passing the limit was not always enough
CCHFV vOTU inh: CCHFV vOTU protease inhibitors, primary screen, biochemical, Pep-AMC substrate, fluorescence; Crimean-Congo hemorrhagic fever virus L polyprotein viral ovarian tumor (vOTU) protease …; inhibition, % at 11.5 µM; actives 0.55% (n = 370,000); in the data active = inhibition above about 30%; also: 0% = vehicle wells with enzyme and 100% = no enzyme wells
Mtb betalactam: beta-lactam sensitization of Mtb H37Rv, H37Rv; inhibition, % at 25 µM; actives 0.27% (n = 330,000); M. tuberculosis H37Rv growth with meropenem, percent inhibition;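 also: growth measured after seven days incubation then overnight dye step; 0% = bacteria only wells and 100% = bacteria with antibiotic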
RecA intein inh: Mtb RecA intein splicing inhibitors, primary screen, biochemical, fluorescence, HTS; actives 0.75% (n = 290,000); Protein RecA (Mycobacterium tuberculosis (strain ATCC 25618 / H37Rv)), P9WHJ3; inhibition, % (concentration not given with the values); cell-free RecA intein splicing; in the data active = inhibition above about 30%;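 also: 0% = vehicle wells and 100% = reference inhibitor control wells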
Target sequence (P9WHJ3 whole entry, looked up): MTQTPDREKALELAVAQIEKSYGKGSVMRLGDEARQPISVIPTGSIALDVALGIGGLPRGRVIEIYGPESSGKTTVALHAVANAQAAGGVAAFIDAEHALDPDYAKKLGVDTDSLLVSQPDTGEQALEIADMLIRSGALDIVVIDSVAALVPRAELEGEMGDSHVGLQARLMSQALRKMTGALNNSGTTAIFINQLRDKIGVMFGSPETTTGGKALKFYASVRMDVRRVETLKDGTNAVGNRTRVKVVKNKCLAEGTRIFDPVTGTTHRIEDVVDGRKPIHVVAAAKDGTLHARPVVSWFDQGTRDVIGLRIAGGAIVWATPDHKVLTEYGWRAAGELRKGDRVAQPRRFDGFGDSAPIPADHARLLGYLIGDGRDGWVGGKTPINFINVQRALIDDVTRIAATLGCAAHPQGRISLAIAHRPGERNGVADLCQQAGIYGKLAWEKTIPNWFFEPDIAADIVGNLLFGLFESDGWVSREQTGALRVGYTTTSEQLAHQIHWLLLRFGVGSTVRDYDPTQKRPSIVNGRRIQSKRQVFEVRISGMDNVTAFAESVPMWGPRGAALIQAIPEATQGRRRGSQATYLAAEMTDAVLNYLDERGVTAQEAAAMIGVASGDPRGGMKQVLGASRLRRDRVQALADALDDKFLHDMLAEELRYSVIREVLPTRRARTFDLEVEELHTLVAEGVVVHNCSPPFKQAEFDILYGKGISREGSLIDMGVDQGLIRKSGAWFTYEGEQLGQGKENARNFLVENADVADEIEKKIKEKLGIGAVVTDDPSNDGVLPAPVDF
Rv3671c inh: Rv3671c serine protease inhibitors, primary screen, biochemical, fluorescence polarization, M. tuberculosis H37Rv; P9WHR9; inhibition, % at 5.96 µM; actives 0.048% (n = 320,000); in the data active = inhibition above about 38%;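 also: extracellular domain of Rv3671c used as enzyme; 0% = enzyme with DMSO and 100% = no enzyme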
GFP chromophore: counter-screen: blocks GFP chromophore formation, dose response, counter-screen, biochemical, fluorescence, homogeneous | EC50, µM | actives 83% (n = 2,100) | shares compounds with RecA intein inh | cell-free GFP chromophore formation
The depositor's hits bear a star. Unless noted, no rule for the calls is given here.

What do the screens show for `CC1=NNC(=O)/C1=C\c1cn(-c2ccccc2)nc1-c1ccccc1`?
UGM FP inh: -1.0; CCHFV vOTU inh: 26.0; Mtb betalactam: 71.5; RecA intein inh: 97.4*; Rv3671c inh: -5.6; GFP chromophore: 1.77*

Results for Nc1ccc2nc(Cc3ccccc3)[nH]c2c1 ?
UGM FP inh: 2.4; CCHFV vOTU inh: -10.2; Mtb betalactam: -1.3; RecA intein inh: 29.8*; Rv3671c inh: -16.5; GFP chromophore: >38

What do the screens show for `O=C(Nc1ccc(Cl)cc1)/C(=C/c1cccc(O)c1)c1nc2ccccc2s1`?
UGM FP inh: 0.2; CCHFV vOTU inh: 6.2; Mtb betalactam: 9.1; RecA intein inh: 46.4*; Rv3671c inh: -52.9; GFP chromophore: 20.6*

Results for CC1(C)Cc2c(C#N)c(N)n(-c3ccccc3)c(=S)c2CO1 ?
UGM FP inh: 0.6; CCHFV vOTU inh: 9.6; Mtb betalactam: -5.4; RecA intein inh: -0.3; Rv3671c inh: 2.3

What do the screens show for `CCCCCCCCN1C(=O)[C@@H](CC(=O)NCCC(C)C)C[C@@]2(C(=O)OC)C1=C[C@H](C(C)(C)C)O[C@@H]2C`?
CCHFV vOTU inh: 5.9

How did CC(NCc1ccco1)C(=O)N1CCOCC1 (stereo unspecified) do in these assays?
CCHFV vOTU inh: 3.4

Results for O=Cc1cn(-c2ccccc2)nc1-c1ccccc1 ?
UGM FP inh: -0.4; CCHFV vOTU inh: 2.3; Mtb betalactam: -10.0; RecA intein inh: 1.6; Rv3671c inh: -5.0

What do the screens show for `C/C(CC(=O)Nc1ccc(F)cc1)=N\NC(=O)COc1ccccc1`?
UGM FP inh: 1.7; CCHFV vOTU inh: 1.9; Mtb betalactam: 0.5; RecA intein inh: 65.8*; Rv3671c inh: -1.0; GFP chromophore: 21.8*

What do the screens show for `O=S(=O)(CCSc1nc2ccccc2s1)c1nc2ccccc2s1`?
UGM FP inh: 4.0; CCHFV vOTU inh: 1.0; Mtb betalactam: 97.2; RecA intein inh: 78.1*; Rv3671c inh: -3.7; GFP chromophore: 3.65*

How did CCCCCc1cc(=O)oc2c(C(CCN3CCCC(C)C3)c3cc(OC)c(OC)c(OC)c3)c(OC)cc(OC)c12 (stereo unspecified) do in these assays?
UGM FP inh: -1.6; Mtb betalactam: 100.0; RecA intein inh: 29.4; Rv3671c inh: -3.7

What do the screens show for `COc1cc(/C=N/NC(=O)Cc2ccccc2)cc([N+](=O)[O-])c1O`?
UGM FP inh: 2.0; CCHFV vOTU inh: 22.7; Mtb betalactam: 2.3; RecA intein inh: 0.3; Rv3671c inh: 7.0

Results for COC(=O)c1ccc(-c2nc(O)c(C)s2)cc1 ?
UGM FP inh: -4.2; CCHFV vOTU inh: 5.0; Mtb betalactam: 4.5; RecA intein inh: 1.5; Rv3671c inh: -2.6

How did CCCc1[nH]nc2c1C(c1cc(OC)ccc1F)C(C#N)=C(N)O2 (stereo unspecified) do in these assays?
UGM FP inh: -1.6; CCHFV vOTU inh: -4.2; Mtb betalactam: -7.9; RecA intein inh: 29.9; Rv3671c inh: 4.5

What do the screens show for `C/C(CC(=O)Nc1ccccn1)=N\NC(=O)Cc1cccc2ccccc12`?
UGM FP inh: 1.5; CCHFV vOTU inh: -2.5; Mtb betalactam: 3.8; RecA intein inh: 87.3*; Rv3671c inh: -10.6; GFP chromophore: 8.65*

What do the screens show for `Cc1cc(C)cc(C(=O)OCCN(C)C2CN(Cc3cn(Cc4cccc(F)c4)nn3)S(=O)(=O)C2)c1` (stereo unspecified)?
CCHFV vOTU inh: 1.2

Results for COC(=O)[C@]12C[C@H](CC(=O)NCCCCc3ccccc3)C(=O)N(CCc3ccc(OC)c(OC)c3)C1=C[C@H](COCc1ccccc1)O[C@@H]2C ?
CCHFV vOTU inh: 4.5

How did CC(C)=CCC[C@H](C)CC1Cc2[nH]c(=S)[nH]c(=O)c2C(c2ccc(F)cc2)O1 (stereo partly specified) do in these assays?
CCHFV vOTU inh: -0.5

How did COC(=O)C[C@@H]1CC[C@@H]2[C@H](COc3ccc(NC(=O)c4ccc(F)c(F)c4)cc3C(=O)N2C)O1 do in these assays?
CCHFV vOTU inh: -5.8

Results for O=C(CCNc1cccc(F)c1)c1cccc([N+](=O)[O-])c1 ?
UGM FP inh: -4.3; CCHFV vOTU inh: 9.5; Mtb betalactam: 32.6; RecA intein inh: 31.9*; Rv3671c inh: -3.9; GFP chromophore: >38

How did CC(NC(=O)Cn1ncc(Cl)c(Cl)c1=O)C12CC3CC(CC(C3)C1)C2 (stereo unspecified) do in these assays?
UGM FP inh: -0.6; Mtb betalactam: -10.2; RecA intein inh: 49.0*; Rv3671c inh: -0.1; GFP chromophore: inconclusive

Assay outcomes (PubChem)
